TDP1 cell CPT: qHTS for Inhibitors of human tyrosyl-DNA phosphodiesterase 1 (TDP1): qHTS in cells in presence of CPT. AID 686979, 2013. chicken DT40 Tdp1-/-;hTDP1 cells + 20 nM CPT, ATP luminescence, 48 h. actives 12% (n = 420,000). Potency, µM (titrated, usually from 46.2 µM), hits mostly inhibitors; note: nearly all actives have a fitted effect of over 55% in size
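Chicken DT40 Tdp1-/- cells complemented with human TDP1, 400 cells/well, exposed to compounds plus 20 nM camptothecin for at least 48 h at 37 C; viability read as ATP content by CellTiter-Glo luminescence.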
HT1080 IDH1KD tx: qHTS for induction of synthetic lethality in tumor cells producing 2HG: qHTS for the HT-1080-IDH1KD cell line. HT-1080 IDH1 knockdown viability, ATP luminescence, 48 h. Potency, µM (highest dose often 46.1 µM), most hits filed as cytotoxic. actives 2% (n = 360,000). AID 686971, 2013
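In this qHTS, HT-1080 cells depleted of IDH1 are exposed for 48 h at 37 °C to compound titrations. Toxicity is scored from CellTiter-Glo luminescence, with DMSO as full viability and medium alone as none.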
DT40 TDP1 no CPT: qHTS for Inhibitors of human tyrosyl-DNA phosphodiesterase 1 (TDP1): qHTS in cells in absence of CPT | DT40 Tdp1-/- hTDP1 cells, no CPT, ATP luminescence, 48 h | Potency, µM (top dose mostly 46.2 µM), hits mostly inhibitors | AID 686978, 2013 | actives 15% (n = 420,000); note: nearly all actives have a fitted effect of over 55% in size
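Readout: luminescence from CellTiter-Glo after 30 min in the dark at RT. Cells: DT40 Tdp1-/- with stable hTDP1, 400/well. Exposure: compounds alone, ≥48 hr, 37 °C.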
HT1080-NT tox: qHTS for induction of synthetic lethality in tumor cells producing 2HG: qHTS for the HT-1080-NT fibrosarcoma cell line; HT-1080-NT fibrosarcoma viability, CellTiter-Glo ATP luminescence, 48 h; actives 1.6% (n = 360,000); Potency, µM (top dose mostly 46.1 µM), actives largely listed as cytotoxic;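 note: NT is the 2HG producing partner of a matched IDH1 knockdown line; nearly all actives have a fitted effect of over 55% in size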
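Luminescent CellTiter-Glo readout after 48 hours of compound exposure at 37 degrees C defined viability of HT-1080-NT cells. Activity was normalized to DMSO wells and cell-free media wells; concentration-response curves were fitted and assigned curve classes.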
IL1B secr inh: qHTS for Inhibitors of Inflammasome Signaling: IL-1-beta AlphaLISA Primary Screen. THP-1 LPS/ATP IL-1B secretion, AlphaLISA, 16 h; hits give low values. AID 743279, 2014. actives 4.7% (n = 360,000). activity change, % at 57.5 µM; in the data active = activity change below about -50%; inconclusive = mostly about -30% to -49%
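Secreted IL-1B measured by AlphaLISA bead assay after 16 h compound exposure of THP-1 cells; compounds (final up to 57.5 uM) added 1 h before LPS (250 ng/mL) and ATP (1.25 mM) stimulation; lower signal means less secretion.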
ELG1 repair inh: qHTS screen for small molecules that inhibit ELG1-dependent DNA repair in human embryonic kidney (HEK293T) cells expressing luciferase-tagged ELG1 | HEK293T ELG1-luciferase reporter, luminescence, 16 h; DNA damage induced by 5-fluorouridine | Potency, µM (titrated, usually from 46.1 µM), hits mostly inhibitors | actives 2.3% (n = 330,000) | AID 504467, 2011; note: nearly all actives have a fitted effect of over 55% in size
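HEK293T cells expressing luciferase-tagged ELG1 (2,000/well) received 5-Fluorouridine plus compound or DMSO for 16 hr at 37 °C. Luciferase was read by ONE-Glo luminescence after 30 min at room temperature.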
Each line names hits and unclear results; the compound was inactive in the other large screens. Only some compounds are listed: those with a hit (about 19% of all), similar ones and a draw of the others. Unless noted, calls come from the whole dose curve; as a rule, active = well fitted curve in the direction sought with a large enough effect; inconclusive = small, poorly fitted or top-dose-only effect, or another doubt; inactive = no such curve, though single readings can be large; an effect the other way counts as inactive or inconclusive.

O=C(O)c1ccccc1C(=O)NCc1c(Cl)cccc1Sc1ccc(Cl)cc1	none
CCc1nc2c(OCc3ccc(F)cc3)cccn2c1N(C)C(=O)CC(C)C	TDP1 cell CPT inconclusive, DT40 TDP1 no CPT inconclusive (no result: ELG1 repair inh)
C=CCn1c(SCC(=O)NCC)nnc1-c1cc2c(s1)CCC(CC)C2 (stereo not drawn)	TDP1 cell CPT 23µM, DT40 TDP1 no CPT 16µM, ELG1 repair inh inconclusive
Cc1cc(/C=N\NC(=O)COc2cccc3cccnc23)c(C)n1-c1ccccc1	TDP1 cell CPT inconclusive, ELG1 repair inh inconclusive
COc1cc2c(cc1OC)CN(C(=O)c1ccc(OC)c(S(=O)(=O)N3CCCC3)c1)CC2	TDP1 cell CPT inconclusive, DT40 TDP1 no CPT 29µM
COc1cccc(-c2nnc(-c3ccc(C(F)(F)F)cc3)o2)c1OC	TDP1 cell CPT inconclusive, DT40 TDP1 no CPT 21µM, IL1B secr inh inconclusive, ELG1 repair inh inconclusive
O=C(Cc1cccs1)N1CCCC(c2nc3c(nnn3Cc3ccc(F)cc3)c(=O)[nH]2)C1 (stereo not drawn)	ELG1 repair inh inconclusive
Cc1cc[n+](CC(=O)c2cccc([N+](=O)[O-])c2)c2ccccc12	none
CCOc1cc(/C=N/n2cnnc2)ccc1OCC(=O)Nc1ccccc1OC	DT40 TDP1 no CPT 8.2µM
COc1ccccc1-c1ccnc(-n2ncc(C(=O)NC3CCCN(Cc4ccccc4)C3)c2C)n1 (stereo not drawn)	none (no result: HT1080 IDH1KD tx, HT1080-NT tox, IL1B secr inh, ELG1 repair inh)
COc1cc(NC(=O)COC(C)=O)c(C)cc1[N+](=O)[O-]	none
CCCN(C(=O)CCc1nc(-c2ccc(OC)cc2)no1)c1ccccc1F	TDP1 cell CPT inconclusive, DT40 TDP1 no CPT 16.4µM (no result: HT1080 IDH1KD tx, HT1080-NT tox, IL1B secr inh, ELG1 repair inh)
Cc1ccc(C)c(-c2nc(Cn3c(=O)cc(-c4ccccc4)c4c(C)nn(C)c43)c(C)o2)c1	TDP1 cell CPT inconclusive (no result: HT1080 IDH1KD tx, HT1080-NT tox, IL1B secr inh, ELG1 repair inh)
O=C1NC(c2ccc3c(c2)OCO3)Oc2ccccc21 (stereo not drawn)	none
O=C(CSc1ccc(Br)cc1)NCC(c1ccco1)N1CCCCC1 (stereo not drawn)	TDP1 cell CPT inconclusive, DT40 TDP1 no CPT inconclusive
O=C(NCC(c1ccc(F)cc1)N1CCOCC1)c1nn(-c2ccccc2)c(=O)c2ccccc12 (stereo not drawn)	TDP1 cell CPT inconclusive, DT40 TDP1 no CPT 20.6µM, ELG1 repair inh inconclusive
C[C@H](CO)N1C[C@H](C)[C@@H](CN(C)C)Oc2c(NC(=O)CCCCCC(=O)Nc3ccccc3N)cccc2C1=O	TDP1 cell CPT 18µM, DT40 TDP1 no CPT inconclusive
CCOC(=O)C1CCN(C(=O)C2CCCN(c3ncnc4c3nc3n4CCCCC3)C2)CC1 (stereo not drawn)	TDP1 cell CPT inconclusive, DT40 TDP1 no CPT 18µM
Cc1cc(C)cc(C(O)c2ncc(-c3cccc(C(F)(F)F)c3)[nH]2)c1 (stereo not drawn)	TDP1 cell CPT inconclusive, HT1080 IDH1KD tx inconclusive, DT40 TDP1 no CPT inconclusive, HT1080-NT tox inconclusive (no result: ELG1 repair inh)
COc1ccc2[nH]cc(CCNc3ncnc4ccc(-c5cccnc5)cc34)c2c1	TDP1 cell CPT 15µM, DT40 TDP1 no CPT 23µM (no result: HT1080 IDH1KD tx, HT1080-NT tox, IL1B secr inh, ELG1 repair inh)
NC(=S)N=Nc1c(O)[nH]c2c(Br)cc(Br)cc12	TDP1 cell CPT inconclusive, DT40 TDP1 no CPT 21µM
COc1cccc(C(=O)Nc2nc(-c3ccc(S(=O)(=O)N4CCOCC4)cc3)cs2)c1	TDP1 cell CPT 20.6µM, DT40 TDP1 no CPT 11.6µM, IL1B secr inh inconclusive, ELG1 repair inh inconclusive
COCCN(CCOC)S(=O)(=O)c1ccc(C(=O)Nc2nnc(C3CC3)o2)cc1	none

High-throughput results deposited in PubChem BioAssay by National Center for Advancing Translational Sciences (NCATS).
